# BAZ2B inh – BAZ2B (human) inhibition; AlphaScreen BAZ2B-H3K14Ac peptide displacement; Potency, µM (top dose mostly 114 µM), for the others: top-dose activity change, negative = inhibition, usual class: inhibitors; AID 504333; 4.4% of 360,000 active; further: potency means the concentration at half of the fitted maximal effect; on the % scale 0 is the no-effect control and ±100 the full control effect; nearly all actives have a fitted effect of over 60% in size
#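 Compounds, titrated to a top concentration of 110 uM, were incubated 30 min at room temperature with preformed BAZ2B/acetyl-K14 H3 peptide complex (50 nM each). Proximity signal was measured by AlphaScreen after 20 min with beads.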
# KDM4E inh – inhibitors of human JMJD2E histone demethylase | B2RXH2 | JMJD2E catalytic domain, FDH-coupled NADH fluorescence (FDH is formaldehyde dehydrogenase) | Potency, µM (doses to about 57.1 µM), for inactives: top-dose activity change, negative = inhibition, usual class: inhibitors | 1.6% of 230,000 active | AID 2147; active means well fitted inhibition curve with a large enough effect, not every such curve was filed as active; inconclusive means small, poorly fitted or top-dose-only effect, or another doubt; inactive means no such curve, though single readings can be large or run the other way;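 further: potency means the concentration at half of the fitted maximal effect; 0% = wells with enzyme and -100% = buffer wells without enzyme; nearly all actives have a fitted effect of over 50% in size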
# Target sequence (B2RXH2 1-337 limits assumed): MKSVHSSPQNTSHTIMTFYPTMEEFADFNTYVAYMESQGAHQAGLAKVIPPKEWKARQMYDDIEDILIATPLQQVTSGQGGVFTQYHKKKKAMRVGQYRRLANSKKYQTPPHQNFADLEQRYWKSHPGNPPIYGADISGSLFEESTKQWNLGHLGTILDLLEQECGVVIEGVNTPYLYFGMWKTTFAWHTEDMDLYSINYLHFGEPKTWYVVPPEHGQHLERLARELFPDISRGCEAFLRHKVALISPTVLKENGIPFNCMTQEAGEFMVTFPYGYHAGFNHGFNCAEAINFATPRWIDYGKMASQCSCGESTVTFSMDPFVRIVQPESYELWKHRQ
# PI5P4K alpha inh – blocks human PI5P4K alpha kinase activity; PI5P4Kalpha enzyme, ADP-Glo luminescence, 60 min; stronger effect = lower value; P48426; max response, %; 1.2% of 330,000 active; active means max response of -50% or lower; inconclusive means between -30% and -50%; inactive means -30% or higher; further: value at the top dose of about 77 µM; on the % scale 0 is the no-effect control and ±100 the full control effect
# Target sequence (P48426 whole entry, looked up): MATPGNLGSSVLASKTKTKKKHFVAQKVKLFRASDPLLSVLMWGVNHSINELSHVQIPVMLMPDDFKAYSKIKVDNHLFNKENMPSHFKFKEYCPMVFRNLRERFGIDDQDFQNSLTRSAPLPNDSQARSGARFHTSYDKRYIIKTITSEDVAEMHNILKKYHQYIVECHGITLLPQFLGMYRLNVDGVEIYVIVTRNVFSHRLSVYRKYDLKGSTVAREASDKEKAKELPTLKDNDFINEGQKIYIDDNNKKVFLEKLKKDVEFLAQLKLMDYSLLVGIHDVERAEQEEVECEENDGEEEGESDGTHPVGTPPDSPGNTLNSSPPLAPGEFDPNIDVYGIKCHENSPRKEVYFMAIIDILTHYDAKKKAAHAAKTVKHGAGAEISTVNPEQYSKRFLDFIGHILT
#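 ADP-Glo luminescence end-point after a 60 min room-temperature kinase reaction. PI5P4Kalpha and substrate in HEPES pH 7.4 buffer with EGTA, 0.1% CHAPS and 5% DMSO; ATP at 5 microM final.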
# JMJD2A Tudor inh – inhibitors of human JMJD2A Tudor domain; AID 504339; 4.4% of 390,000 active; O75164; Potency, µM (highest dose often 114 µM), for inactives: at the top dose activity change, negative = inhibition, actives largely listed as inhibitors; AlphaScreen JMJD2A-Tudor / H3K4me3 peptide binding; further: potency means the concentration at half of the fitted maximal effect; on the % scale 0 is the no-effect control and ±100 the full control effect; nearly all actives have a fitted effect of over 50% in size
# HP1b binding inh – blocks HP1-beta chromodomain binding to methylated histone tails; AlphaScreen HP1-beta / biotin-H3K9me3 peptide binding; Potency, µM (top dose mostly 114 µM), for the others: at the top dose activity change, negative = inhibition, most hits filed as inhibitors; 0.56% of 390,000 active; AID 540317; further: potency means the concentration at half of the fitted maximal effect; nearly all actives have a fitted effect of over 70% in size
#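 Compound inhibition of the preformed complex between 50 nM HP1-beta and 50 nM biotinylated H3K9me3 peptide was read by AlphaScreen. Buffer was PBS pH 7.4 with 0.01% Tween-20. Incubations ran 30 min at room temperature, with 10 ug/mL donor/acceptor beads.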
# L3MBTL1 inh – L3MBTL1 (human) inhibition; 0.66% of 230,000 active; AID 485360; Potency, µM (doses to about 57.1 µM), for the others: at the top dose activity, negative = inhibition, most hits filed as inhibitors; Q9Y468; AlphaScreen L3MBTL1–H3K9me1 peptide binding; further: potency means the concentration at half of the fitted maximal effect; on the % scale 0 is the no-effect control and ±100 the full control effect; nearly all actives have a fitted effect of over 60% in size
#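 L3MBTL1 50 nM + b-AHA-H3(1-15)K9me1 75 nM, 30 min RT; compound added, 30 min RT; streptavidin donor/Ni-chelate acceptor beads 10 ug/mL each final, 30 min RT dark; AlphaScreen read.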
# Active calls of the source: *; ? = inconclusive; / = not tested or not shown; [ ] = remark or other dose. Compounds with a hit are over-represented: about 5.7% of the library has one in this group of screens. Unless noted, the call rests on the fitted dose curve; in most records, active means well fitted inhibition curve with a large enough effect; inconclusive means small, poorly fitted or top-dose-only effect; inactive means no such curve, though single readings can be large or run the other way.
SMILES,BAZ2B inh,KDM4E inh,PI5P4K alpha inh,JMJD2A Tudor inh,HP1b binding inh,L3MBTL1 inh
O=C(NCCCn1cccn1)c1cc(COc2ccc(F)cc2Cl)on1,7%,12%,4,-18%,17%,13%
O=c1cc(-c2ccccc2Cl)oc2cccc(O)c12,-18%,7%,-7,4%,40%,-1%
Cc1ccc(CCNC(=O)C2CCN(S(=O)(=O)c3ccc4c(ccn4C)c3)CC2)cc1,2%,/,/,2%,21%[57 µM],/
CC(C)CCNC(=O)C1CCN(C(=O)c2cc3sccc3n2Cc2ccc(Cl)cc2)CC1,-21%,/,/,5%,33%,/
COc1ccc(OC)c(NC(=O)N2CC3CCCN3c3ccccc32)c1 (stereo unspecified),20µM*,/,/,40µM*,?,/
CN(C)c1ccc(C(CNS(=O)(=O)c2ccc3ccccc3c2)N2CCOCC2)cc1 (stereo unspecified),50µM*,/,-2,?,?,-6%
Cc1[nH]c(N=Nc2ccccc2)nc1N=Nc1ccccc1,6.3µM*,?,-12,7.9µM*,?,?
COc1cc(/C=C/C(=O)O)cc(Br)c1O,?,?,-18,-4%,28%,/
COc1ccc(-n2ncc(C(=O)Nc3ccc4c(c3)OCCO4)c2C2CCN(C(=O)OC(C)(C)C)CC2)cc1,-9%[57.1 µM],/,/,-36%,11%,/
Cc1ccccc1NC(=O)CCNC(=O)Cn1ccc2ccccc2c1=O,3%,/,/,1%,26%,/
Nc1cccc(Oc2ccc3c(c2)C(=O)N(CC2CCCO2)C3=O)c1 (stereo unspecified),-10%,-2%,2,-25%,20%,3%
O=C1CC(c2ccco2)CC(O)=C1C=Nc1cc(Cl)ccc1O (stereo unspecified),45µM*,28µM*,-19,79µM*,?,35µM*
CCN(CC)S(=O)(=O)c1ccc(NN)nc1,/,?,-12,20µM*,-4%,-24%
CNC(=O)c1[nH]cnc1C(=O)N[C@@H](C)C(=O)OCc1ccccc1,50µM*,-3%,-4,-33%,65%,/
Cc1ccc(S(=O)(=O)N2[C@@H](c3ccc(Cl)c(Cl)c3)C(C(=O)O)=C[C@H]2CC2CCCC2)cc1,/,/,-4,89µM*,12%,-8%
O=C(N/N=C(\Cc1ncc[nH]1)c1ccccc1)c1ccncc1,8.9µM*,?,3,40µM*,47%,/
Cc1cc(C)c2c(CN3CCCC3)cc(=O)oc2c1,/,/,6,/,/,/
Cc1[nH]n(-c2ncc(-c3ccc(Cl)cc3)s2)c(=O)c1C(c1ccc(Cl)cc1)C(C#N)C#N (stereo unspecified),?,?,-70*,56µM*,?,-1%
O=C(Cn1cc(SCc2cccc(F)c2)c2ccccc21)N1CCCC1,?,/,/,-13%,30%,/
CCN(CC)C(=O)CC(c1cc(OC)c(OC)c(OC)c1)c1c(O)cc(OC)cc1OC (stereo unspecified),1%,0%,0,-21%,35%,/
O=C1C(=O)C(c2ccc(O)cc2O)Oc2cc(O)cc(O)c21 (stereo unspecified),/,/,/,14µM*,?,/
COc1cnc(-c2ccccn2)nc1NC(C)C,3.2µM*,-117%,3,22µM*,16%,1µM*
CCOC(=O)C1=C(C)OC(N)=C(C#N)C1c1cccc(C)c1 (stereo unspecified),-22%,-27%,-6,-18%,16%,-2%
O=C(c1cc(-c2ccccc2Cl)on1)N1CCN(C(=O)c2ccco2)CC1,-4%,1%,3,-28%,19%,-3%
CCC1=NN2C(=N)/C(=C\c3cccn3-c3ccc(C)c(C)c3)C(=O)N=C2S1,-22%,-2%,-19,?,14%,-25%
SMILES,BAZ2B inh,KDM4E inh,PI5P4K alpha inh,JMJD2A Tudor inh,HP1b binding inh,L3MBTL1 inh
Cc1sc2nc(SCC(=O)Nc3cccc(C(=O)O)c3)[nH]c(=O)c2c1C,-6%,/,-73*,-23%,-14%,-9%
COc1cc(OC)cc(C(=O)Nc2ccn(C)n2)c1,5%,/,-11,-12%,11%,0%
CCN(CC)c1ccc(/C=C/c2cccc[n+]2C)c(OC)c1,50µM*,/,?,18µM*,-18%,-13%
COc1ccc(NC(=O)C2CCN(C(=O)c3cccs3)CC2)c(OC)c1,-32%,-1%,?,28µM*,?,3%
CSc1nnc(-c2sc(-c3ccccc3)nc2C)n1C,-1%,?,/,-1%,16%,-4%
Cc1ccc(S(=O)(=O)/N=C2\C=C(Nc3cccc(C(=O)O)c3)C(=O)c3ccccc32)cc1,13µM*,/,-12,45µM*,?,/
COc1ccc(C(=O)CSc2ccc(-c3ccco3)nn2)cc1,50µM*,?,?,-32%,22%,-23%
COc1cc(-c2cnc3c(NC=O)cc(-c4ccccc4)cn23)cc(OC)c1OC,/,/,-16,/,/,/
Cc1cc(C)c(C(=O)Nc2ccccc2)c(SCC(=O)Nc2ccc(Br)cc2C)n1,1%,/,/,-4%,29%,/
Cc1[nH]c(=O)c(C#N)c(C)c1Cl,-1%,?,0,-5%,45%,5%
CCCCSc1nnc2n(-c3ccc(OC)cc3)c(=O)c3c4c(sc3n12)COC(C(C)C)C4 (stereo unspecified),-6%,/,/,-30%,20%,/
CCCCN(C)C(=O)C1CCN(Cc2cccc(OCc3ccccc3)c2)CC1,?,/,4,40µM*,-8%,-4%
CC(C)Sc1ccccc1C(=O)Nc1ccc2c(c1)n(C)c(=O)n2C,56µM*,/,1,-2%,5%,1%
O=C(CN1CCCCCC1)NCCc1ccc(F)cc1,50µM*,-28%,/,3.5µM*,?,-2%
CNCC(O)Cn1c2c(c3ccccc31)CCCC2 (stereo unspecified),?,4%,10,28µM*,-5%,-4%
Cc1ccc(C(C)C)c(OCCCCN2CCNCC2)c1,28µM*,/,4,7.1µM*,?,-8%
O=Cc1cc(N=Nc2cccc(C(=O)O)c2)ccc1O,?,-25%,-79*,-13%,9%,?
COc1ccc(/C=N/NC(=O)C(=O)/C=C2\NC3(CCCC3)Cc3ccccc32)cc1,-9%,-9%,6,-22%,-1%,-5%
COC(=O)c1ccc(NS(=O)(=O)c2ccc3c(c2)n(C)c(=O)c(=O)n3C)cc1,/,/,/,-14%,5%,/
O=C1/C(=C\c2ccco2)SC(=S)N1C1CCS(=O)(=O)C1 (stereo unspecified),40µM*,28µM*,?,56µM*,?,?

# Screening results from PubChem BioAssay.
